“And” between values parts separate entries of the source, which are not always exact repeats. Equal values may be shown once. Inconclusive results are not listed. The source made the active and inactive calls. Unless noted, calls follow the shape of the dose curve; as a rule, active = well fitted curve in the direction sought with a large enough effect in the repeat runs; inconclusive = weak or mixed curves; inactive = no such curve, though single readings can be large; an effect the other way counts as inactive or inconclusive.
Tests used:
[1] = qHTS assay to identify small molecule antagonists of the glucocorticoid receptor (GR) signaling pathway - cell viability counter screen (AID 720693); also: nearly all actives have a fitted effect of over 55% in size
[2] = qHTS assay to identify small molecule antagonists of the androgen receptor (AR) signaling pathway - cell viability counter screen (AID 743033; also: nearly all actives have a fitted effect of over 45% in size)
[3] = biological target: Androgen receptor (Homo sapiens) (UniProt P10275); assay: qHTS assay to identify small molecule antagonists of the androgen receptor (AR) signaling pathway (AID 743035; active = well fitted inhibition curve with a large enough effect in the signal ratio in the repeat runs, not every such curve was filed as active; the % refers to the signal ratio)
In short: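 Reporter HEK293 cells were exposed to compounds and R1881 overnight (16 h, 37C); beta-lactamase activity was then quantified by FRET fluorescence.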

[4] = biological target: Androgen receptor (Homo sapiens) (UniProt P10275); assay: qHTS assay to identify small molecule agonists of the androgen receptor (AR) signaling pathway using the MDA cell line (AID 743040; also: nearly all actives have a fitted effect of over 20% in size; also: potency is read from the fitted curve at half-maximal effect)
In short: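 Testing was done with the MDA-kb2 AR-luc line, a human breast carcinoma stably transfected with MMTV-luciferase containing AR and GR response elements. Cells were exposed 16 h at 37C before ONE-Glo luminescence detection.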

[5] = qHTS assay to identify small molecule antagonists of the androgen receptor (AR) signaling pathway using the MDA cell line - cell viability counter screen (AID 743041; also: nearly all actives have a fitted effect of over 45% in size)
In short: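 Compound exposure lasted 16 h at 37C in MDA-kb2 AR-luc cells stimulated with R1881. Protease-based CellTiter-Fluor reagent was applied for the final 30 min and fluorescence measured.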

[6] = qHTS assay to identify small molecule antagonists of the thyroid receptor (TR) signaling pathway - cell viability counter screen (AID 743064); also: nearly all actives have a fitted effect of over 50% in size
In short: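 Rat GH3 pituitary tumor cells stably expressing two TR response elements driving luciferase were plated, rested 4 h, then dosed with library compounds and T3 (1 nM final). After 23.5 h at 37 °C, CellTiter-Fluor was added for 30 min and fluorescence recorded.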

[7] = qHTS assay for identifying genotoxic compounds that show differential cytotoxicity against isogenic chicken DT40 cell lines with known DNA damage response pathways - wild type cell line (AID 743012); also: nearly all actives have a fitted effect of over 60% in size; also: potency is read from the fitted curve at half-maximal effect
In short: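 Viability of DNA repair-proficient chicken DT40 cells was assessed by CellTiter-Glo luminescence following 40 h compound exposure at 37 C/5% CO2.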

[8] = qHTS assay for identifying genotoxic compounds that show differential cytotoxicity against isogenic chicken DT40 cell lines with known DNA damage response pathways - Rad54/Ku70 mutant cell line (AID 743015); also: nearly all actives have a fitted effect of over 60% in size; also: potency is read from the fitted curve at half-maximal effect
[9] = qHTS assay for identifying genotoxic compounds that show differential cytotoxicity against isogenic chicken DT40 cell lines with known DNA damage response pathways - Rev3 mutant cell line (AID 743014); also: nearly all actives have a fitted effect of over 55% in size; also: potency is read from the fitted curve at half-maximal effect
[10] = biological target: Androgen receptor (Homo sapiens) (UniProt P10275); assay: qHTS assay to identify small molecule agonists of the androgen receptor (AR) signaling pathway (AID 743036; active = well fitted activation curve with a large enough effect in the signal ratio in the repeat runs, with a control signal flat, not every such curve was filed as active; the % refers to the signal ratio)
In short: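 Quantitative HTS of the Tox21 10K library in HEK293 cells bearing a stably integrated UAS-controlled beta-lactamase reporter. Compound exposure lasted 16 h at 37C. Reporter activity was detected by FRET substrate fluorescence after 2 h at room temperature.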
% is scaled to controls: 0 for no effect and ±100 for the full control effect.

Sequence of Androgen receptor (Homo sapiens) (P10275 whole entry, looked up): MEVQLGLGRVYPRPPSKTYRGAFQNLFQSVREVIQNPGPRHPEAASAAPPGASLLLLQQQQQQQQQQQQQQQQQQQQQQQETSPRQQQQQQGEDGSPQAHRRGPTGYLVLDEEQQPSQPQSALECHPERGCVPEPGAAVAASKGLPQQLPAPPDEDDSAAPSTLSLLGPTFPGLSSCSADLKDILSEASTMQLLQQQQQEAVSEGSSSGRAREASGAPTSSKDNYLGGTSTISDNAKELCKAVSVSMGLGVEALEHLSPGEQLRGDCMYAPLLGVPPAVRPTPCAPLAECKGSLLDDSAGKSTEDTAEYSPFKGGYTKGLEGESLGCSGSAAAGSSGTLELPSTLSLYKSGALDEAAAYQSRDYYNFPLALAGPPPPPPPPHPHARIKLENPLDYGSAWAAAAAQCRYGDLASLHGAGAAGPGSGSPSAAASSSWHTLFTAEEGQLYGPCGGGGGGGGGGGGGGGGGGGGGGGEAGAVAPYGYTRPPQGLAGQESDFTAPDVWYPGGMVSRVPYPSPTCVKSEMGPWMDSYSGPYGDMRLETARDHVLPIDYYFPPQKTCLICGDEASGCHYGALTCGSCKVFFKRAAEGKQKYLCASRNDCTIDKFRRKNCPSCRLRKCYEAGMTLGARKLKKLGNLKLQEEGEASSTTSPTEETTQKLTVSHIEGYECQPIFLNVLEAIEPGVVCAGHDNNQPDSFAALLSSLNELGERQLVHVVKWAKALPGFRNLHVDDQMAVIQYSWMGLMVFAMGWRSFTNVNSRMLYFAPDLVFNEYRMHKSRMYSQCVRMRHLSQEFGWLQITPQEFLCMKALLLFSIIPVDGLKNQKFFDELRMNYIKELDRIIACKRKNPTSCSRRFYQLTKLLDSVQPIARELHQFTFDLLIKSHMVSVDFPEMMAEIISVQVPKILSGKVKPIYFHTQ

CCCCCCCCN(C)CCCCCCCC
inactive: outcome [1] | outcome [2] | Potency [3] | Potency [4] | Potency [5] | Potency [6]

CC/C=C\CCCCO
inactive: outcome [1] | Potency [7] | Potency [6]

CC1CCN(CCCC(=O)c2ccc(F)cc2)CC1
active: Potency [8] 7.5 µM
inactive: outcome [1] | outcome [2] | Potency [6]

CCOC(=O)Cn1c(=O)sc2cccc(Cl)c21
inactive: outcome [1] | Potency [8] | Potency [5] | Potency [6]

CC(=O)CCc1ccc(O)cc1
inactive: outcome [1] | Potency [8] | outcome [2] | Potency [5] | Potency [6]

C=CCOc1nc(OCC=C)nc(OCC=C)n1
inactive: outcome [1] | Potency [6]

O=C1OC(=O)c2cc([N+](=O)[O-])ccc21
inactive: Potency [7] | Potency [9] | Potency [8] | outcome [2] | Potency [5] | Potency [6]

FC(F)(F)C(F)(F)C(F)(F)C(F)(F)C(F)(F)C(F)(F)C(F)(F)C(F)(F)C(F)(F)C(F)(F)F
inactive: viability change, negative = cytotoxic [1] -1.03% [at 7.04 µM] | activity change, negative = cytotoxicity [8] 4.69% [at 8.55 µM] | activity change, negative = cytotoxicity [2] 0.133% [at 7.04 µM] | viability change, negative = cytotoxic [5] 6.81% [at 8.47 µM] | activity change, negative = cytotoxic [6] 12.8% [at 8.44 µM]

O=C(O)Cc1cc(I)c(Oc2cc(I)c(O)c(I)c2)c(I)c1
inactive: Potency [7] | Potency [9] | Potency [8] | outcome [2]

C=CC(=O)N1CCOCC1
inactive: outcome [1] | Potency [9] | Potency [8] | outcome [2] | Potency [5] | Potency [6]

Nc1ccn(C2CO[C@H](CO)O2)c(=O)n1 (stereo partly drawn)
inactive: outcome [1] | outcome [2] | Potency [5]

C=C(C)C(=O)OCCC(C)OC(=O)C(=C)C (stereo not drawn)
inactive: Potency [7] | Potency [9] | Potency [8] | outcome [2] | Potency [5] | Potency [6]

Nc1nc(F)nc2c1ncn2[C@@H]1O[C@H](CO)[C@@H](O)[C@@H]1O
inactive: outcome [2] | Potency [5]
active: Potency [7] 841 nM and 1.68 µM | Potency [9] 596 nM and 1.88 µM | Potency [8] 1.33 µM and 2.66 µM

CSc1ccc(C=O)cc1
inactive: Potency [7] | Potency [9] | Potency [8] | outcome [2] | Potency [5] | Potency [6]

C#CC(O)CCCCC (stereo not drawn)
inactive: Potency [9] | Potency [8] | outcome [2] | Potency [5] | Potency [6]

c1ccc(CCCc2ccccn2)cc1
inactive: Potency [7] | Potency [9] | Potency [8] | outcome [2] | Potency [6]

C=C(C)[C@H]1CC=C(C)CC1
inactive: Potency [7] | Potency [9] | Potency [8] | outcome [2] | Potency [5] | Potency [6]

CC(C)COC(=O)C(C)C
inactive: Potency [9] | Potency [8] | outcome [2] | Potency [6]

Cc1ccc(Nc2ccc(O)c3c2C(=O)c2ccccc2C3=O)cc1
inactive: Potency [7] | Potency [9] | Potency [8] | Potency [5] | Potency [6]

O=C(O)C(O)[C@H](O)[C@@H](O)[C@H](O)[C@H](O)CO (stereo partly drawn)
inactive: Potency [7] | Potency [9] | Potency [8] | outcome [2] | Potency [6]

CNc1ncnc2nc[nH]c12
inactive: Potency [7] | Potency [9] | Potency [8] | outcome [2] | Potency [6]

N#CCc1ccccc1[N+](=O)[O-]
inactive: Potency [7] | Potency [9] | Potency [8] | outcome [2] | Potency [6]

OCCN1C[C@H](O)[C@@H](O)[C@H](O)[C@H]1CO
inactive: Potency [7] | Potency [8] | outcome [2] | Potency [3] | outcome [10] | Potency [4] | Potency [5] | Potency [6]

COC(=O)[C@H]1[C@H]2C[C@@H]3c4[nH]c5cc(OC)ccc5c4CCN3C[C@H]2C[C@@H](OC(=O)COc2ccc(OC)cc2)[C@@H]1OC
inactive: Potency [5] | Potency [6]
active: Potency [7] 21.1 µM | Potency [9] 33.5 µM | Potency [8] 18.8 µM

COC[C@H](c1ccc(C(F)(F)F)cc1)N1CCN(C2(C)CCN(C(=O)c3c(C)ncnc3C)CC2)C[C@H]1C
active: Potency [7] 29.8 µM
inactive: Potency [8] | outcome [2] | Potency [5] | Potency [6]

O=C(O)CCNC(=O)c1ccc(N=Nc2ccc(O)c(C(=O)O)c2)cc1
inactive: Potency [7] | Potency [9] | Potency [8] | Potency [5] | Potency [6]

CC(C)(O)c1ccccc1
inactive: Potency [7] | Potency [8] | outcome [2] | Potency [5] | Potency [6]

CC/C=C\C#N
inactive: Potency [7] | Potency [9] | Potency [8] | outcome [2] | Potency [5] | Potency [6]

Cc1ccccc1Br
inactive: Potency [7] | Potency [9] | Potency [8] | outcome [2] | Potency [6]

CO[Si](OC)(OC)OC
inactive: outcome [2] | Potency [5]

CC(=O)O[C@H](CC(=O)[O-])C[N+](C)(C)C
inactive: Potency [7] | Potency [9] | Potency [8] | outcome [2] | Potency [6]

CC(C)c1cccc(C(C)C)c1N
inactive: Potency [7] | Potency [8] | outcome [2] | Potency [5] | Potency [6]

CCCCCCCCCCCl
inactive: Potency [7] | Potency [8] | outcome [2] | Potency [5] | Potency [6]

C/C=C1\C(=O)C[C@H]2[C@@H]3CCC4=CC(=O)CC[C@]4(C)[C@H]3CC[C@]12C
inactive: Potency [6]
active: Potency [7] 18.9 µM | Potency [9] 10.7 µM | Potency [8] 13.4 µM

CC(C)(C)CC(C)(C)N
inactive: Potency [7] | Potency [9] | Potency [8] | Potency [5] | Potency [6]

Nc1ccc2cc(S(=O)(=O)O)ccc2c1
inactive: Potency [7] | Potency [9] | Potency [8] | outcome [2] | Potency [5] | Potency [6]

CN1[C@@H]2CC[C@H]1CC(NC(=O)n1c(=O)[nH]c3ccccc31)C2 (stereo partly drawn)
inactive: Potency [7] | Potency [8] | outcome [2] | Potency [3] | outcome [10] | Potency [4] | Potency [5] | Potency [6]

CCCC(C)CO (stereo not drawn)
inactive: Potency [7] | Potency [9] | Potency [8] | Potency [3] | outcome [10] | Potency [5]

NS(=O)(=O)c1cc2c(cc1Cl)NC(CSCc1ccccc1)=NS2(=O)=O
inactive: Potency [7] | Potency [8] | Potency [5] | Potency [6]

Cn1ccc2cc3c(cc21)CCN3C(=O)Nc1cccnc1
active: Potency [9] 13.3 µM | Potency [8] 26.6 µM
inactive: outcome [2] | Potency [5]

CCCCCCCCC=O
inactive: Potency [7] | Potency [9] | Potency [8] | outcome [2] | Potency [6]

CC(C)(O)Cc1ccccc1
inactive: Potency [7] | Potency [8] | outcome [2] | Potency [5] | Potency [6]

N[C@@H](CS)C(=O)O
inactive: Potency [7] | Potency [8] | outcome [2] | Potency [5] | Potency [6]

C=C(C)C(=O)NCCC[N+](C)(C)C
inactive: Potency [8] | Potency [5] | Potency [6]

O=C(O)c1ccccc1-c1ccc(C(F)(F)F)cc1
inactive: Potency [7] | Potency [9] | Potency [8] | Potency [5] | Potency [6]

O=C(O)c1ccccc1S
inactive: Potency [7] | Potency [8] | outcome [2] | Potency [6]

Cc1nc(-c2ccc(OCC(C)C)c(C#N)c2)sc1C(=O)O
inactive: Potency [7] | outcome [2] | Potency [5] | Potency [6]
active: Potency [4] 1.19 µM

C1C2OC2C2C1C1CC2C2OC12 (stereo not drawn)
inactive: Potency [7] | Potency [8] | outcome [2] | Potency [5]

NC1CCN(c2cccc(Cl)n2)CC1
inactive: outcome [2] | Potency [3] | outcome [10] | Potency [4]

CC(C)c1cccc(O)c1
inactive: Potency [7] | Potency [8] | outcome [2] | Potency [5] | Potency [6]

From PubChem BioAssay (Tox21)
